Holding throughout (assay): DAPPL (digital affinity profiling via proximity ligation, sequencing); 10 mM Tris-HCl pH 7.5, 50 mM NaCl, 1 mM DTT, 4% glycerol, room temperature, 30 min; GST-TFs on glutathione beads, 16-mer random dsDNA library, 0.1% formaldehyde crosslink after washing; high values mean tight binding
Conditions in all cases: protein: recombinant; tags: N-terminal GST; dsDNA, one strand shown

The target of test [1] is T1, FLI1 (Homo sapiens, UniProt Q01543 1-452).
T1 sequence: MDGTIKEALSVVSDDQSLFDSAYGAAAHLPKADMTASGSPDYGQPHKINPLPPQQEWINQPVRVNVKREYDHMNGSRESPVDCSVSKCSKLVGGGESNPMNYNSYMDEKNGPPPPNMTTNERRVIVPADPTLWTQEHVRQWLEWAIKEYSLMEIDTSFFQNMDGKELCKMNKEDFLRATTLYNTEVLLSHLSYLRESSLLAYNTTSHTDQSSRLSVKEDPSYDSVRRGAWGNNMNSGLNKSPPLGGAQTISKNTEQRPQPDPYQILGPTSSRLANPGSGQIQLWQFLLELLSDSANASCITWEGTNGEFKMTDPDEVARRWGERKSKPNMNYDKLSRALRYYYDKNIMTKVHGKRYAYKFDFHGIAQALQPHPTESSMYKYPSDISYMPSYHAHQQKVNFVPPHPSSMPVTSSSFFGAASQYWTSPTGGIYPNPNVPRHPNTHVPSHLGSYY
The essentials:
(§1)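 Pools were built from human transcription factors expressed in yeast as GST fusions, captured on glutathione beads and DNA-barcoded, along with a tag-only sample. Incubation with 200 nmole of a 16-mer random double-stranded DNA library lasted 30 min at room temperature in Tris/NaCl/DTT/glycerol buffer, and was followed by washing, 0.1% formaldehyde crosslinking, proximity ligation, PCR amplification and Illumina NextSeq500 sequencing. Binding signal is the quotient of each hexamer's read frequency for a factor and its frequency for the tag-only sample.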

For test [2], the target named is T2, ELK1 (Homo sapiens, UniProt P19419 1-428).
T2 sequence: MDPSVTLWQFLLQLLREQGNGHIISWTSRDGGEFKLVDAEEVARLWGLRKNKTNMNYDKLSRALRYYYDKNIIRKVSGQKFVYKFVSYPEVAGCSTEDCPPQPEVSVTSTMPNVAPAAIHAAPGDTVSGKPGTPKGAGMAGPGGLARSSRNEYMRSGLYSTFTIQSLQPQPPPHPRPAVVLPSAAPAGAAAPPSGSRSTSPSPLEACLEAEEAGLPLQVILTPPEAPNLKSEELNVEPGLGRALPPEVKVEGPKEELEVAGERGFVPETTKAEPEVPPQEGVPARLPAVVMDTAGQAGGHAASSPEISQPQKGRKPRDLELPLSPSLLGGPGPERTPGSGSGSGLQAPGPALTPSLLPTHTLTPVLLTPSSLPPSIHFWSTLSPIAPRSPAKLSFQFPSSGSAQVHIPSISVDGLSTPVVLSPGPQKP
The essentials: as §1

For test [3], the target named is T3, GABPA (Homo sapiens, UniProt Q06546 1-454).
T3 sequence: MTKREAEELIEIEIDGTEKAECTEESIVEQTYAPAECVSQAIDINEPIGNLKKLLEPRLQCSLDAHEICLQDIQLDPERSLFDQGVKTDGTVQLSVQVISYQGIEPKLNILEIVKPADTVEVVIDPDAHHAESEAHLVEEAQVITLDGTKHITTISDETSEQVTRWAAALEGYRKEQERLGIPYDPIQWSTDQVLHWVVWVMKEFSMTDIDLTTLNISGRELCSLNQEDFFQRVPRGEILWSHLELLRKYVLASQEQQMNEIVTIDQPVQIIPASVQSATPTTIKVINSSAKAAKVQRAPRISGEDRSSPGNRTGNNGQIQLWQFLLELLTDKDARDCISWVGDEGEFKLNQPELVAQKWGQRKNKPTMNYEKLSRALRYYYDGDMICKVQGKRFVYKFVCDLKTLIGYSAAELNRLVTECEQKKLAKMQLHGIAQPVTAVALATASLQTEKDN
The essentials:
as §1

Test [4] concerns the target T4, ERG (Homo sapiens, UniProt P11308 1-479).
T4 sequence: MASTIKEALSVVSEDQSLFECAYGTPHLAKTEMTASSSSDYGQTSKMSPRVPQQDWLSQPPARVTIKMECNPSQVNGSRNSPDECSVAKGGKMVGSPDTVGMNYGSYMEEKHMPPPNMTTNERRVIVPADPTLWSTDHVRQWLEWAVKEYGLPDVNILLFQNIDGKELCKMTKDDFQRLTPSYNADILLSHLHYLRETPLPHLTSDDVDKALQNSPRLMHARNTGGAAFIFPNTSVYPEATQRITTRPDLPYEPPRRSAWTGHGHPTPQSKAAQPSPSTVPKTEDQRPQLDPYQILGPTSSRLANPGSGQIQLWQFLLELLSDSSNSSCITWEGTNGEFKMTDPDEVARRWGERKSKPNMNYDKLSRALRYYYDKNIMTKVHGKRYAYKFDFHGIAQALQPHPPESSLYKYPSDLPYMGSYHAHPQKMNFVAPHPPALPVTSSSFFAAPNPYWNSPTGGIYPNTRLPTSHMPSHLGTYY
An outline of the steps:
as §1

The target in test [5] is ELF1 (Homo sapiens, UniProt P32519 1-619). An outline of the steps: as §1
Sequence of ELF1 (P32519 whole entry): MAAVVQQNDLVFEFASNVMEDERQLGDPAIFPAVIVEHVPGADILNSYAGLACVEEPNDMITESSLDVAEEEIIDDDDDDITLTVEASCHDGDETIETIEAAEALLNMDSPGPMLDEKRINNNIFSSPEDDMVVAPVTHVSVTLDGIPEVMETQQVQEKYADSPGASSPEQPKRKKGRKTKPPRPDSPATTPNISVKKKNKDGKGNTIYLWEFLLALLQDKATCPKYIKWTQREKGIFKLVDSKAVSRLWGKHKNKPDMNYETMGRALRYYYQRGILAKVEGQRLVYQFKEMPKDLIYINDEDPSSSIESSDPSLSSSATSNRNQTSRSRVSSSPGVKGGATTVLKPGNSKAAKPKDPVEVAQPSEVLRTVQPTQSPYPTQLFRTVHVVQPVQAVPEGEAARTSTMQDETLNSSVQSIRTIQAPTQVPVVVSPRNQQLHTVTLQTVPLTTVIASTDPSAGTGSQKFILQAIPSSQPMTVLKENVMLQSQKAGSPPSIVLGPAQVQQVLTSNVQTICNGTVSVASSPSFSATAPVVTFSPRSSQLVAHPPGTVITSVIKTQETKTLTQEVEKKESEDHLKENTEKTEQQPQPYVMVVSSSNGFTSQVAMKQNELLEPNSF
Test [6] deals with T5, EHF (Homo sapiens, UniProt Q9NZC4 1-300).
T5 sequence: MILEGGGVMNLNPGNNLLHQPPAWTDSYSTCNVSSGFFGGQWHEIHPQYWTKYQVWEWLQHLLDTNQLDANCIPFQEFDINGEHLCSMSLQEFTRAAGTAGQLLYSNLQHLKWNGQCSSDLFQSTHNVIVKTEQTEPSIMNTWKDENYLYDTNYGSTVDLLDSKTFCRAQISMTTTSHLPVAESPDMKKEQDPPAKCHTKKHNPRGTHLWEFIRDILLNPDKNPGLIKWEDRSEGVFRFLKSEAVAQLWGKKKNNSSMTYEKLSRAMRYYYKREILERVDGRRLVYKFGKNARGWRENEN
An outline of the steps: as §1

The target in test [7] is SPI1 (Homo sapiens, UniProt P17947 1-270). The essentials: as §1
The target in test [8] is SPIB (Homo sapiens, UniProt Q01892 1-262). The essentials:
as §1

Test [9] has as its target T6, ELK3 (Homo sapiens, UniProt P41970 1-407).
T6 sequence: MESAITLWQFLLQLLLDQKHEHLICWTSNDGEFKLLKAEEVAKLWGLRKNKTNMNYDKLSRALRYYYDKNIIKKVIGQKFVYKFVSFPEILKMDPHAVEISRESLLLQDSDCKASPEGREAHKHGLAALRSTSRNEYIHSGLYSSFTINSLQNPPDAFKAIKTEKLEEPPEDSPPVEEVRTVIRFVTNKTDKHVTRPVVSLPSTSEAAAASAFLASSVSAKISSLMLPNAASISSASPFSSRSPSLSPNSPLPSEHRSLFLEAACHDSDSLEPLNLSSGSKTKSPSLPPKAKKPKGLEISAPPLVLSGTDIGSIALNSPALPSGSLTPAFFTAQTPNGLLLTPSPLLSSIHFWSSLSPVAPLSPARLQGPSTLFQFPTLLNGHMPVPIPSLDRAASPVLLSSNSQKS
An outline of the steps: as §1

Test [10] addresses SPI1 (Homo sapiens, UniProt P17947 1-270). The essentials: as §1
This is another data set of the same source.

Sequence of SPIB (Q01892 whole entry): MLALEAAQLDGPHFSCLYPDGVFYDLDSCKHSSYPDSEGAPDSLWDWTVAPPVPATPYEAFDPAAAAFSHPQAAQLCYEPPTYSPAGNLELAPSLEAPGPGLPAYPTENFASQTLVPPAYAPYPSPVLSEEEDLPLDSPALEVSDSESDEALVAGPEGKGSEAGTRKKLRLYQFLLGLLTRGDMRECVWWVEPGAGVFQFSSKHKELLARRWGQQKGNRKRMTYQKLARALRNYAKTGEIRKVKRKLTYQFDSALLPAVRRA

Take TACTTC: the binding signal in [1] was 3.38 fold enrichment (6-mer frequency, TF over GST control); in [2] it was 3.79 fold enrichment (6-mer frequency, TF over GST control); in [3], 3.25 fold enrichment (6-mer frequency, TF over GST control); in test [4], 3.88 fold enrichment (6-mer frequency, TF over GST control); in [5] it was 3.54 fold enrichment (6-mer frequency, TF over GST control); in test [6], 3.7 fold enrichment (6-mer frequency, TF over GST control). The binding signal in test [7] is 4.12 fold enrichment (6-mer frequency, TF over GST control); in test [8], 3.33 fold enrichment (6-mer frequency, TF over GST control); in [9], 4.29 fold enrichment (6-mer frequency, TF over GST control).

As for ACTTAT, the binding signal in test [1] is 1.4 fold enrichment (6-mer frequency, TF over GST control); in test [2] it was 1.4 fold enrichment (6-mer frequency, TF over GST control); in test [3], 1.47 fold enrichment (6-mer frequency, TF over GST control); in test [4], 1.37 fold enrichment (6-mer frequency, TF over GST control); in test [5], 1.46 fold enrichment (6-mer frequency, TF over GST control); in test [6] it was 1.41 fold enrichment (6-mer frequency, TF over GST control). Besides, the binding signal was 1.39 fold enrichment (6-mer frequency, TF over GST control) in [10]; 1.38 fold enrichment (6-mer frequency, TF over GST control) in test [8]; 1.5 fold enrichment (6-mer frequency, TF over GST control) in test [9].

Consider CCAATT, for which the binding signal in test [1] is 1.2 fold enrichment (6-mer frequency, TF over GST control); in test [2] it was 1.24 fold enrichment (6-mer frequency, TF over GST control); in test [3], 1.25 fold enrichment (6-mer frequency, TF over GST control); in [4], 1.24 fold enrichment (6-mer frequency, TF over GST control); in test [5] it was 1.16 fold enrichment (6-mer frequency, TF over GST control); in test [6] it was 1.25 fold enrichment (6-mer frequency, TF over GST control). Further, the binding signal in test [10] was 1.23 fold enrichment (6-mer frequency, TF over GST control); in test [8], 1.28 fold enrichment (6-mer frequency, TF over GST control); in [9] it was 1.18 fold enrichment (6-mer frequency, TF over GST control).

As to ATATTA, the binding signal in test [1] was 1.08 fold enrichment (6-mer frequency, TF over GST control); in [2], 1.11 fold enrichment (6-mer frequency, TF over GST control); in [3] it was 1.12 fold enrichment (6-mer frequency, TF over GST control); in test [4], 1.09 fold enrichment (6-mer frequency, TF over GST control); in [5], 1.16 fold enrichment (6-mer frequency, TF over GST control); in [6] it was 1.08 fold enrichment (6-mer frequency, TF over GST control). The binding signal in test [10] is 1.03 fold enrichment (6-mer frequency, TF over GST control); in test [8] it was 1.16 fold enrichment (6-mer frequency, TF over GST control); in test [9], 1.13 fold enrichment (6-mer frequency, TF over GST control).

As for CTCGAT, the binding signal in [1] is 1.48 fold enrichment (6-mer frequency, TF over GST control); in test [2], 1.38 fold enrichment (6-mer frequency, TF over GST control); in [3], 1.32 fold enrichment (6-mer frequency, TF over GST control); in test [4], 1.26 fold enrichment (6-mer frequency, TF over GST control); in test [5] it was 1.49 fold enrichment (6-mer frequency, TF over GST control); in [6], 1.27 fold enrichment (6-mer frequency, TF over GST control). Also, the binding signal in [10] was 1.36 fold enrichment (6-mer frequency, TF over GST control); in test [8], 1.49 fold enrichment (6-mer frequency, TF over GST control); in test [9], 1.18 fold enrichment (6-mer frequency, TF over GST control).

As for CCACTA, the binding signal in [1] was 1.1 fold enrichment (6-mer frequency, TF over GST control); in test [2], 1.14 fold enrichment (6-mer frequency, TF over GST control); in test [3] it was 1.14 fold enrichment (6-mer frequency, TF over GST control); in test [4], 1.08 fold enrichment (6-mer frequency, TF over GST control); in test [5], 1.13 fold enrichment (6-mer frequency, TF over GST control); in test [6], 1.06 fold enrichment (6-mer frequency, TF over GST control). Also, the binding signal in test [10] is 1.04 fold enrichment (6-mer frequency, TF over GST control); in test [8], 1.04 fold enrichment (6-mer frequency, TF over GST control); in [9], 1.22 fold enrichment (6-mer frequency, TF over GST control).

With CTTAGC, the binding signal in test [1] was 1.22 fold enrichment (6-mer frequency, TF over GST control); in test [2], 1.17 fold enrichment (6-mer frequency, TF over GST control); in [3] it was 1.26 fold enrichment (6-mer frequency, TF over GST control); in test [4] it was 1.22 fold enrichment (6-mer frequency, TF over GST control); in test [5] it was 1.22 fold enrichment (6-mer frequency, TF over GST control); in test [6] it was 1.25 fold enrichment (6-mer frequency, TF over GST control). The binding signal in test [10] was 1.21 fold enrichment (6-mer frequency, TF over GST control); in test [8], 1.21 fold enrichment (6-mer frequency, TF over GST control); in test [9] it was 1.22 fold enrichment (6-mer frequency, TF over GST control).

For the origin of these results see article PMC7862700, “An all-to-all approach to the identification of sequence-specific readers for epigenetic DNA modifications on cytosine”.
